In PubChem BioAssay (NCATS):
Records with an inconclusive call do not appear. Calls of active or inactive are those of the source. Unless noted, the call rests on the fitted dose curve; in most records, active means well fitted curve in the direction sought with a large enough effect; inconclusive means small, poorly fitted or top-dose-only effect, or another doubt; inactive means no such curve, though single readings can be large; an effect the other way counts as inactive or inconclusive.

Experiments:
[1] = qHTS for Inhibitors of Plasmodium falciparum (GB4) proliferation (AID 504315); further: nearly all actives have a fitted effect of over 50% in size
Summary of the method: (§1)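 Parasite growth measured as SYBR Green DNA fluorescence (ex 485, em 535 nm) after overnight lysis following 72 h culture at 37 °C, 0.3% parasitemia, 2.5% hematocrit. Values normalized against DMSO and 0.29 uM artemisinin controls, with plate-stack correction.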

[2] = qHTS for Inhibitors of Plasmodium falciparum (7G8) proliferation (AID 504316); further: series mostly up to about 6.7 µM; nearly all actives have a fitted effect of over 65% in size
Summary of the method: as §1

[3] = qHTS for Inhibitors of Plasmodium falciparum (HB3) proliferation (AID 504318); further: nearly all actives have a fitted effect of over 60% in size
Summary of the method: as §1

[4] = target: Atrial natriuretic peptide receptor 1 (Homo sapiens) (UniProt P16066); assay: Natriuretic polypeptide receptor (hNpr1) antagonism - Pilot CMLD screen (AID 1347052; calls by dose curve;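 further: HEK293 cells with hNpr1 stimulated by hNppA peptide at 0.1 nM; cGMP level read as GloSensor luciferase luminescence after agonist stimulation; series mostly up to about 9.2 µM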)
Sequence of Atrial natriuretic peptide receptor 1 (Homo sapiens) (P16066 whole entry, looked up): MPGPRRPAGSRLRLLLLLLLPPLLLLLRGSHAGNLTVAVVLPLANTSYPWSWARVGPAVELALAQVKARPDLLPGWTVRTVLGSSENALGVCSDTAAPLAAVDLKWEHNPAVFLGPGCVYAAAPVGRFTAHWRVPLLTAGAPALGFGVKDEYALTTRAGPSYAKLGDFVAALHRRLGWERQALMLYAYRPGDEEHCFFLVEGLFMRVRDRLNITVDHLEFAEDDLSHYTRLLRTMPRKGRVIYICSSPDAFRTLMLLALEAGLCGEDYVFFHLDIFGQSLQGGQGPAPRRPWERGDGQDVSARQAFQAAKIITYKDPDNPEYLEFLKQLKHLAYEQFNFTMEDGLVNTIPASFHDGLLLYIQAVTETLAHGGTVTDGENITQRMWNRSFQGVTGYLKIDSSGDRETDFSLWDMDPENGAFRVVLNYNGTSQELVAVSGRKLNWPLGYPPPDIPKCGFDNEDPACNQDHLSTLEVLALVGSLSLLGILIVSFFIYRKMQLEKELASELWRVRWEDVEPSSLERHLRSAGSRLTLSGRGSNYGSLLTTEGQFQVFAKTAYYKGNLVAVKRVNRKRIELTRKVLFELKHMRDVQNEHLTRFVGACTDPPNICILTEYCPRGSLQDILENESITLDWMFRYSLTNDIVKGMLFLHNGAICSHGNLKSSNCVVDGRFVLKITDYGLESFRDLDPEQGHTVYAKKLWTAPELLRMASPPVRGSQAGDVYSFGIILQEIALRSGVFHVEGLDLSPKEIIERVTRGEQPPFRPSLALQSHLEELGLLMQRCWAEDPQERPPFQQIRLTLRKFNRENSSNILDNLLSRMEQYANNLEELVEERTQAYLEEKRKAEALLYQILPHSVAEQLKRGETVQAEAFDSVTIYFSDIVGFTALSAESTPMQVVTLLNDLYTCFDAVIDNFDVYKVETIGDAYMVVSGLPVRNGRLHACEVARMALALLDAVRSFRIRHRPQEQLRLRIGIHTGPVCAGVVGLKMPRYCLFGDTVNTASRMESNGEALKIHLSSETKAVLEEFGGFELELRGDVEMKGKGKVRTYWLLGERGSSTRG

[5] = qHTS for Inhibitors of Plasmodium falciparum (CP250) proliferation (AID 504320)
Summary of the method: as §1

Measured: Potency

C=CCN=C1NC(CCc2ccccc2)C(C(=O)OC)=C(C)N1CC (stereo not drawn)
inactive: [1] | [2] | [3] | [4]

COC(=O)CCCC1=CC2=CC(=O)C(C)(OC(=O)c3cccs3)C(=O)C2=CN1C1CCCC1 (stereo not drawn)
inactive: [1] | [2] | [3] | [4]

CC(C)OC(=O)[C@H]1O[C@H](CCCCOCc2ccccc2)[C@@H](C)[C@H]2O[C@H]21
inactive: [1] | [2] | [3] | [5] | [4]

COC(=O)CC=C[C@@H](C)[C@@H](C=NO[C@H](C)c1cn([C@H](CO)Cc2ccccc2)nn1)NS(=O)(=O)c1ccc(C)cc1
inactive: [1] | [2] | [3] | [5] | [4]

COc1cccc([C@@H]2Oc3ccc(Br)cc3C(=O)[C@@H]2OC(=O)N[C@H]2CCCc3ccccc32)c1
inactive: [1] | [2] | [4]

CC(C)(C)Nc1oc(-c2ccccc2)nc1-c1ccccc1
inactive: [1] | [2] | [3] | [5] | [4]

CC12C=C(C=Cc3ccc(F)cc3)C(C)(C1)C(c1ccc(F)cc1)CC2=O (stereo not drawn)
inactive: [1] | [4]
